Reference: PubChem BioAssay (NCATS)
Records with an inconclusive call do not appear. Where a call stands in place of a potency, no number is given. A number with no mark means an inactive call. The source made the active and inactive calls. Calls come from the whole dose curve.

Assays:
[1] = Primary qHTS for inhibitors of SARS-S pseudo-typed particle cell entry (AID 1479145); conditions: SARS-S pseudotyped particle cell entry, luciferase reporter; series mostly up to 57.1 µM; note: nearly all actives have a fitted effect of over 45% in size
[2] = Primary qHTS for Huh7 cytotoxicity: counterscreen for inhibitors of MERS-S pseudotyped particle cell entry (AID 1479147); conditions: cell viability read-out; series mostly up to 57.1 µM; note: potency is the fitted concentration of half-maximal effect
[3] = Primary qHTS for inhibitors of MERS-S pseudo-typed particle cell entry (AID 1479149); conditions: MERS-S pseudotyped particle entry, luciferase; series mostly up to 57.1 µM; note: nearly all actives have a fitted effect of over 60% in size
[4] = Primary qHTS for Vero E6 cytotoxicity: counterscreen for inhibitors of SARS-S pseudo-typed particle cell entry (AID 1479150); conditions: cell viability; series mostly up to 57.1 µM; note: potency is the fitted concentration of half-maximal effect

SMILES	activity change, negative = inhibition [1]	outcome [2]	outcome [3]	outcome [4]	Potency [1]	Potency [2]	Potency [3]	Potency [4]
O=P(O)(O)C(Sc1ccc(Cl)cc1)P(=O)(O)O	-6.9% [at 0.573 µM]	inactive [at 0.573 µM]	inactive [at 0.573 µM]	inactive [at 0.573 µM]	–	–	–	–
CC(C)C(=O)c1c(C(C)C)nn2ccccc12	–	–	–	–	inactive	inactive	inactive	inactive
O=S(=O)(O)CCS	–	–	–	–	inactive	inactive	inactive	inactive
CC1(C)O[C@H]2CC(=O)OC[C@]23[C@H]2CC[C@@]4(C)[C@H](c5ccoc5)OC(=O)[C@H]5O[C@]54[C@]2(C)C(=O)C[C@@H]13	–	–	–	–	inactive	inactive	inactive	inactive
CC(=O)OCC(COC(C)=O)OC(C)=O	–	–	–	–	inactive	inactive	inactive	inactive
CC(=O)N(CC(O)CO)c1c(I)c(C(=O)NCCO)c(I)c(C(=O)NCC(O)CO)c1I (configuration not stated)	–	–	–	–	inactive	inactive	inactive	inactive
NCCS(=O)(=O)O	–	–	–	–	inactive	inactive	inactive	inactive
O=c1[nH]c(=O)n([C@H]2O[C@H](CO)[C@@H](O)[C@@H]2O)cc1/C=C\Br	–	–	–	–	inactive	inactive	inactive	inactive
CCCCOCCOC(=O)c1cccnc1	–	–	–	–	inactive	inactive	inactive	inactive
CNC[C@H](O)[C@@H](O)[C@H](O)[C@H](O)CO	–	–	–	–	inactive	inactive	inactive	inactive
NC(=O)NC1N=C([O][Al])NC1=O (configuration not stated)	–	–	–	–	inactive	inactive	inactive	inactive
CSCC[C@H](NC(=O)[C@H](Cc1ccc(OS(=O)(=O)O)cc1)NC(=O)[C@@H](N)CC(=O)O)C(=O)NCC(=O)N[C@@H](Cc1c[nH]c2ccccc12)C(=O)N[C@@H](CCSC)C(=O)N[C@@H](CC(=O)O)C(=O)N[C@@H](Cc1ccccc1)C(N)=O	–	–	–	–	inactive	inactive	inactive	inactive
CC(C)c1ccc2oc3nc(N)c(C(=O)O)cc3c(=O)c2c1	–	–	–	–	inactive	10 µM (active)	inactive	7.94 µM (active)
CCOc1ccc(NC(=O)CC(C)O)cc1 (configuration not stated)	–	–	–	–	inactive	inactive	inactive	inactive
Cc1ccccc1C(=O)N1CC/C(=N\OS(=O)(=O)O)c2ccc(Cl)cc21	–	–	–	–	inactive	inactive	inactive	inactive
NCCNCCNCCN	–	–	–	–	inactive	inactive	inactive	inactive
Clc1ccc2nsnc2c1NC1=NCCN1	–	–	–	–	inactive	inactive	inactive	inactive

SMILES	activity change, negative = inhibition [1]	outcome [2]	outcome [3]	outcome [4]	Potency [1]	Potency [2]	Potency [3]	Potency [4]
CCCC(=O)O[C@]1(C(=O)CO)CC[C@H]2[C@@H]3CCC4=CC(=O)CC[C@]4(C)[C@H]3[C@@H](O)C[C@@]21C	–	–	–	–	inactive	inactive	inactive	inactive
CCc1cc(C(N)=S)ccn1	–	–	–	–	inactive	inactive	inactive	inactive
CC(C)OC(=O)OCOP(=O)(CO[C@H](C)Cn1cnc2c(N)ncnc21)OCOC(=O)OC(C)C	–	–	–	–	inactive	inactive	inactive	inactive
NC(=O)NC(=O)Cc1ccccc1	–	–	–	–	inactive	inactive	inactive	inactive
C[N+]1(C)CCCC(OC(=O)C(O)(c2ccccc2)c2ccccc2)C1 (configuration not stated)	–	–	–	–	inactive	inactive	inactive	inactive
CCCC(O)C(CC)CO (configuration not stated)	–	–	–	–	inactive	inactive	inactive	inactive
O=C(CO)[C@@H](O)[C@H](O)[C@@H](O)CO	–	–	–	–	inactive	inactive	inactive	inactive
CO[C@@]1(NC(=O)C2SC(=C(C(N)=O)C(=O)O)S2)C(=O)N2C(C(=O)O)=C(CSc3nnnn3C)CS[C@@H]21 (some centres not stated)	–	–	–	–	inactive	inactive	inactive	inactive
CCC1(C)CC(=O)NC1=O (configuration not stated)	–	–	–	–	inactive	inactive	inactive	inactive
N[C@@H](Cc1cc(I)c(Oc2ccc(O)c(I)c2)c(I)c1)C(=O)O	–	–	–	–	inactive	inactive	inactive	inactive
CC1(C)O[C@@H]2C[C@H]3[C@@H]4C[C@H](F)C5=CC(=O)C=C[C@]5(C)[C@@]4(F)[C@@H](O)C[C@]3(C)[C@]2(C(=O)CO)O1	–	–	–	–	inactive	inactive	inactive	inactive
O=c1cc(O)c(Cl)c[nH]1	–	–	–	–	inactive	inactive	inactive	inactive
Cc1cc2cc3c(C)cc(=O)oc3c(C)c2o1	–	–	–	–	inactive	inactive	inactive	inactive
Nc1nc2ccc(OC(F)(F)F)cc2s1	–	–	–	–	inactive	inactive	inactive	inactive
CCCCOC(=O)c1ccc(N)cc1	–	–	–	–	inactive	inactive	inactive	inactive
CCCCC(O)/C=C(C)/C=C/C=C/C(=O)N1CCCC1=O (configuration not stated)	–	–	–	–	inactive	inactive	inactive	inactive
